In assay [1] the target is Aldehyde dehydrogenase, mitochondrial (Homo sapiens) (UniProt P05091). As to the kind of experiment: qHTS for Inhibitors of the Aldehyde Dehydrogenase Family (ALDH2) Primary screen (AID 2061308). Note: nearly all actives have a fitted effect of over 55% in size. To be noted: ALDH2 enzyme inhibition qHTS, 1536-well; series mostly up to 56 µM.
In assay [2] the target is Retinaldehyde dehydrogenase 3 (Homo sapiens) (UniProt P47895). As to the kind of experiment: qHTS for Inhibitors of the Aldehyde Dehydrogenase Family (ALDH1A3) Primary screen (AID 2061315). Conditions: ALDH inhibition qHTS; series mostly up to 56 µM.

This note sets out measurements from PubChem BioAssay (NCATS).

Records with an inconclusive call do not appear. Entries that show only a call come without a potency. Active and inactive are the calls of the source. Calls come from the whole dose curve; as a rule, active = well fitted curve in the direction sought with a large enough effect; inconclusive = small, poorly fitted or top-dose-only effect, or another doubt; inactive = no such curve, though single readings can be large; an effect the other way counts as inactive or inconclusive.

Regarding `CCOc1ccccc1-c1nnc2n1N=C(c1cc(OC)ccc1OC)CS2`, the Potency result in assay [1] and in assay [2] was “inactive” each time.

For `CC(=O)Nc1ccc(S(=O)(=O)Nc2ccc(C)c(C)c2)cc1`, the Potency entry in assay [1] and in assay [2] was “inactive” each time.

With `O=C(/C=C/c1ccc(Cl)cc1)Nc1cccc([S+](=O)([O-])Nc2ccccc2F)c1`, the Potency result in assay [1] and in assay [2] was “inactive” each time.

For the molecule `CC(C)(C)NC(=O)Nc1nnc(-c2ccncc2)s1`, the Potency entry in assay [1] and in assay [2] was “inactive” throughout.

With `CCOC(=O)c1cc2c([nH]1)CCCC2=O`, the Potency entry in assay [1] and in assay [2] was “inactive” each time.

Take `CCN(CC)CCCn1c(-c2ccccc2)nc2c(NCCOC)nc(C)nc21`: the Potency result in assay [1] and in assay [2] was “inactive” throughout.

Take `COc1ccc(C(CC(=O)N2CC(C)CC(C)C2)c2c(O)cc(OC)cc2OC)cc1` (configuration not stated): the Potency entry in assay [1] and in assay [2] was “inactive” throughout.

Consider `CC(Nc1nc(-c2ccccc2C(F)(F)F)nc2ccccc12)c1ccc(-c2ccccc2)cc1` (configuration not stated), for which the Potency entry in assay [1] and in assay [2] was “inactive” throughout.

For the molecule `Cc1cc(C)nc(NC(=S)N2CCN(Cc3c(F)cccc3Cl)CC2)c1`, the Potency entry in assay [1] and in assay [2] was “inactive” in each case.

`CSc1ccccc1-c1ccc(Nc2nc(-c3ccncc3)nc3ccccc23)cc1F`: the Potency entry in assay [1] and in assay [2] was “inactive” throughout.

For `Cc1nc(CCNc2ncnc3ccc(-c4ccc5c(c4)OCO5)cc23)cs1`, the Potency entry in assay [1] and in assay [2] was “inactive” each time.

With `CCCn1c(C)nc2c(NC3CCN(Cc4ccccc4)C3)nc(C)nc21` (configuration not stated), the Potency result in assay [1] and in assay [2] was “inactive” in each case.

On to `O=C(NNc1nc2cc(F)ccc2n2cccc12)c1cnccn1`, for which the Potency entry in assay [1] and in assay [2] was “inactive” in each case.

Regarding `O=S(=O)(Nc1ccc(-c2ccccc2)cc1)c1ccc(NCc2ccc(Br)cc2O)cc1`, the Potency entry in assay [1] and in assay [2] was “inactive” throughout.

Take `Oc1ccc(/C=C/c2ccccc2F)c2cccnc12`: the Potency result in assay [1] and in assay [2] was “inactive” in each case.

In the case of `O=C(Nc1ccc(F)c(C(F)(F)F)c1)Nc1ccc(-c2ccncc2)s1`, the Potency result in assay [1] and in assay [2] was “inactive” in each case.

As for `O=C(O)c1ccc(-c2ccc3ncnc(NCC4CCCO4)c3c2)o1` (configuration not stated), the Potency entry in assay [1] and in assay [2] was “inactive” each time.

For the molecule `CN(C(=O)Nc1ccc2ccccc2c1)c1nnc(-c2ccncc2)s1`, the Potency entry in assay [1] and in assay [2] was “inactive” throughout.

Take `COc1cccc(-c2ccc(=O)n(CC(=O)NCCc3ccccc3)n2)c1`: the Potency result in assay [1] and in assay [2] was “inactive” in each case.

For `COc1ccc(C2=Nn3c(nnc3-c3ccccc3Cl)SC2)cc1OC1CCOC1` (configuration not stated), the Potency result in assay [1] and in assay [2] was “inactive” in each case.

For `Cc1cc2c(s1)c1cnn(Cc3ccc(F)c(F)c3)c(=O)c1n2C`, the Potency entry in assay [1] and in assay [2] was “inactive” in each case.

For `CC1=C(C(=O)Nc2nc3ccccc3s2)C2(CCCC2)N=C(Nc2nc3ccccc3o2)N1`, the Potency entry in assay [1] and in assay [2] was “inactive” each time.

In the case of `FC(F)(F)c1cccc(N2CCN(C(=S)Nc3cc(C(F)(F)F)ccn3)CC2)c1`, the Potency result in assay [1] and in assay [2] was “inactive” in each case.

Consider `CCCn1c(C)nc2c(NCCO)nc(C)nc21`, for which the Potency entry in assay [1] and in assay [2] was “inactive” each time.

In the case of `Cc1ccc(S(=O)(=O)Nc2cnccc2C(=O)Nc2ccc(-n3cncn3)cc2)cc1`, the Potency entry in assay [1] and in assay [2] was “inactive” throughout.

Consider `O=C(Nc1ccc2ccccc2c1)Nc1nnc(-c2ccc(Cl)cc2Cl)s1`, for which the Potency result in assay [1] and in assay [2] was “inactive” throughout.

In the case of `C=C1CC2OC(=O)C(=C)C2C(OC(=O)/C(C)=C\C)CC2(C)OC1=CC2=O` (configuration not stated), the Potency entry in assay [1] and in assay [2] was “inactive” throughout.

Regarding `Nc1ccc(S(=O)(=O)N2CCCN(S(=O)(=O)c3ccc4c(c3)OCCO4)CC2)cc1`, the Potency entry in assay [1] and in assay [2] was “inactive” in each case.

`COc1ccc([S+](=O)([O-])N2CCCN([S+](=O)([O-])c3ccc(OC)c(N)c3)CC2)cc1N`: the Potency entry in assay [1] and in assay [2] was “inactive” in each case.

For the molecule `COc1ccnc(NC(=S)N2CCN(c3cccc(C(F)(F)F)n3)CC2)c1`, the Potency result in assay [1] and in assay [2] was “inactive” each time.

For the molecule `COc1ccc(C2=Nn3c(nnc3-c3ccccc3C(F)(F)F)SC2)cc1O[C@H]1CCOC1`, the Potency result in assay [1] and in assay [2] was “inactive” each time.

Regarding `C=Cc1nc(Nc2cc(F)cc(F)c2)nc(NC2CCCC2)n1`, the Potency entry in assay [1] and in assay [2] was “inactive” in each case.

Turning to `COc1cccc(C(=O)NCCc2nc3ccccc3n2CCOc2ccc(C)cc2)c1`, the Potency entry in assay [1] and in assay [2] was “inactive” in each case.

Regarding `C/C1=C\CC(C)(C)/C=C/C/C(C(=O)O)=C/CC1`, the Potency entry in assay [1] and in assay [2] was “inactive” throughout.

`C/C=C(\C)C(=O)OC1C[C@@]2(COC(C)=O)O[C@H]2/C=C\[C@@]2(C)O[C@@H]2[C@H]2OC(=O)C(COC(C)=O)=C12` (some centres not stated): the Potency entry in assay [1] and in assay [2] was “inactive” throughout.

As for `COc1cc(OC)cc(C2=Nn3c(nnc3-c3cccc(OC)c3)SC2)c1`, the Potency entry in assay [1] and in assay [2] was “inactive” in each case.

With `CCCn1c(C)nc2c(N3CCOCC3)nc(C)nc21`, the Potency result in assay [1] and in assay [2] was “inactive” throughout.

For the molecule `Clc1ccccc1-c1nc(NCc2ccc(-c3cccnc3)cc2)c2ccccc2n1`, the Potency result in assay [1] and in assay [2] was “inactive” each time.

As to `CC(=O)NC(c1ccco1)c1cc(F)c2cccnc2c1O` (configuration not stated), the Potency result in assay [1] and in assay [2] was “inactive” throughout.

Consider `O=C(Nc1ccc2c(c1)OCCO2)Nc1nnc(-c2ccncc2)s1`, for which the Potency entry in assay [1] and in assay [2] was “inactive” throughout.

For `Cc1ccc(OCCn2c3c(c4ccccc42)CCN(C(=O)C2CCCCC2)C3)cc1`, the Potency result in assay [1] and in assay [2] was “inactive” in each case.
